# Results reported in PubChem BioAssay (Tox21).
# Several values for one entry are separate records, joined by “and”; a condition that tells them apart may be missing. Equal values may be shown once. Results filed as inconclusive are left out. Where a call stands in place of a potency, no number is given. Where a structure was tested more than once in an assay, its records may differ in their call. Activity calls are given as the source filed them. Unless noted, calls follow the shape of the full dose curve.
# What was measured:
# [1] = Nuclear factor erythroid 2-related factor 2/antioxidant responsive element (Nrf2/ARE) small molecule agonists: qHTS cell viability counter screen in human keratinocytes (AID 1919968; active = well fitted curve in the direction sought with a large enough effect in the repeat runs; an effect the other way counts as inactive or inconclusive; also: nearly all actives have a fitted effect of over 55% in size)
# How it was run: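 CellTiter-Fluor fluorescence, read 1 h after reagent, gave viability in the same wells as the ARE-luciferase assay. KeratinoSens cells (1,500/well) had 23 h compound exposure at 37 C/5% CO2 following 5 h plating.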
# [2] = Nuclear factor erythroid 2-related factor 2/antioxidant responsive element (Nrf2/ARE) small molecule agonists: luciferase reporter gene qHTS assay in human keratinocytes (AID 1919969); also: nearly all actives have a fitted effect of over 35% in size; also: potency is read from the fitted curve at half-maximal effect
# [3] = target: Gonadotropin-releasing hormone receptor (Homo sapiens) (UniProt P30968); test: Human gonadotropin-releasing hormone receptor (GnRHR) small molecule agonists, calcium flux assay in GnRHR-HEK293 cells (AID 1920063); also: nearly all actives have a fitted effect of over 35% in size
# How it was run: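 Agonist mode: compounds at 15 concentrations, in triplicate, went onto calcium dye-loaded GnRHR-HEK293 cells. Intracellular calcium was then followed as 480/540 nm fluorescence at 1 s intervals over 3 min.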
# [4] = target: KiSS-1 receptor (Homo sapiens) (UniProt Q969F8); test: Human kisspeptin (KISS1R) small molecule agonists, calcium flux assay in KISS1R-HEK293 cells (AID 1920064; active = well fitted curve in the direction sought with a large enough effect in the repeat runs; an effect the other way counts as inactive or inconclusive)
# How it was run: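 Agonist mode: intracellular calcium rise tracked at 1 s intervals over 3 min (480/540 nm) immediately after compound addition to dye-loaded KISS1R-HEK293 stable cells. Each compound tested at 15 concentrations in triplicate.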
# [5] = G protein-coupled receptor (GPCR) small molecule agonists, calcium flux assay: HEK293 wild type cell line counter screen (AID 1920065)
# How it was run: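 Calcium flux counter screen: compound added in agonist mode at 15 concentrations in triplicate to dye-loaded parental HEK293 cells. Fluorescence (480/540) read kinetically for 3 min; ATP served as positive control.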
# [6] = p53 small molecule agonists, cell-based qHTS assay with human liver microsomes (AID 1963577);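 also: p53 response element beta-lactamase reporter cells with liver microsomes plus NADPH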
# How it was run: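 In this qHTS, p53 response-element beta-lactamase cells receive test compound together with a microsome/NADPH activating system (0.5 mg/mL final each) and are incubated 16 h at 37 C before LiveBLAzer fluorescence detection.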
# [7] = p53 small molecule agonists, cell-based qHTS assay with rat liver microsomes (AID 1963578)
# How it was run: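 Agonist mode in p53RE-bla reporter cells, with compounds co-incubated 16 h at 37 C alongside 0.5 mg/mL rat liver microsomes and 0.5 mg/mL NADPH (final), followed by a 2 h LiveBLAzer detection step.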
# [8] = p53 small molecule agonists, cell-based qHTS assay with human liver microsomes: qHTS cell viability counter screen (AID 1963579); also: nearly all actives have a fitted effect of over 45% in size; also: potency is read from the fitted curve at half-maximal effect
# How it was run: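 Metabolically activated exposure: compounds, human liver microsomes and NADPH (0.5 mg/mL final apiece) were added to p53RE-bla cells seeded 5 h earlier, left 16 h at 37 C, and then assessed for viability by CellTiter-Glo luminescence.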
# [9] = p53 small molecule agonists, cell-based qHTS assay: qHTS cell viability counter screen (AID 1963581); also: nearly all actives have a fitted effect of over 45% in size
# How it was run: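 Counter screen read by CellTiter-Glo luminescence (ATP content, 30 min at room temperature), run in the same wells as the beta-lactamase reporter read. HCT-116 p53RE-bla cells saw compounds for 16 h at 37 C.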
# [10] = target: 5-hydroxytryptamine receptor 2A (Homo sapiens) (UniProt P28223); test: 5-hydroxytryptamine receptor 2A (HTR2A) small molecule antagonists, cell-based qHTS assay (AID 1963586); also: nearly all actives have a fitted effect of over 45% in size; also: potency is read from the fitted curve at half-maximal effect
# How it was run: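 CHO cells stably expressing human HTR2A were plated for 18 h at 37 C, then loaded with calcium dye for 1 h. Compounds were preincubated 5 min at room temperature before DOI (4 nM solution) was added. Kinetic fluorescence was read for 3 min.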
# [11] = target: 5-hydroxytryptamine receptor 2A (Homo sapiens) (UniProt P28223); test: 5-hydroxytryptamine receptor 2A (HTR2A) small molecule agonists, cell-based qHTS assay (AID 1963587); also: nearly all actives have a fitted effect of over 30% in size
# How it was run: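 CHO cells stably expressing human HTR2A, plated 18 h, loaded with calcium dye 1 h at 37 C. Agonist mode: compounds added and intracellular calcium fluorescence recorded kinetically for 2 min at 1 sec intervals.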
# [12] = target: Muscarinic acetylcholine receptor M1 (Homo sapiens) (UniProt P11229); test: Cholinergic receptor muscarinic 1 (CHRM1) small molecule antagonists, cell-based qHTS assay (AID 1963588); also: nearly all actives have a fitted effect of over 40% in size; also: potency is read from the fitted curve at half-maximal effect
# How it was run: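 Compounds were tested at 15 concentrations in three independent runs. Dye-loaded CHRM1-CHO cells were exposed 5 min at room temperature before stimulation by acetylcholine added at 50nM. Intracellular calcium was read kinetically on FDSS for 3 min.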
# [13] = target: Muscarinic acetylcholine receptor M1 (Homo sapiens) (UniProt P11229); test: Cholinergic receptor muscarinic 1 (CHRM1) small molecule agonists, cell-based qHTS assay (AID 1963589); also: nearly all actives have a fitted effect of over 35% in size
# How it was run: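 Agonist-mode calcium-flux screen: compounds at 15 concentrations, three independent runs, were pin-transferred onto dye-loaded human CHRM1-CHO cells. Fluorescence was then recorded kinetically every second over minutes.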
# [14] = cAMP Responsive Elements (CRE) small molecule agonists, cell-based qHTS assay (AID 1963590)
# How it was run: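 Agonist mode: compound added to CRE-bla HEK 293T cells (2,000/well, 18 h after plating) for 3 h at 37 C/5% CO2. Reporter activity detected via FRET beta-lactamase substrate, 2 h room-temperature loading.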
# [15] = cAMP Responsive Elements (CRE) small molecule antagonists, cell-based qHTS assay (AID 1963591; active = well fitted inhibition curve with a large enough effect in the signal ratio in the repeat runs, not every such curve was filed as active; the % refers to the signal ratio)
# How it was run: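 Antagonist mode: compounds are added alongside the adenylyl cyclase activator NKH477 (0.25 uM final) to CRE-bla HEK293T cells for 3 h. LiveBLAzer FRET substrate, 2 h at room temperature, reports bla expression.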
# [16] = target: Beta-2 adrenergic receptor (Homo sapiens) (UniProt P07550); test: Adrenergic beta2 receptor (ADRB2) small molecule antagonists, cell-based qHTS assay (AID 1963592); also: series mostly up to about 92 µM; nearly all actives have a fitted effect of over 50% in size
# How it was run: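 Assay format: CHO-ADRB2 cells, 18-20hr seeding at 37C/5% CO2, then compound plus 1nM isoproterenol agonist mix for 0.5hr RT. Homogeneous time-resolved fluorescence cAMP detection after 1hr, expressed as 665/615 nm ratio.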
# [17] = target: D(2) dopamine receptor (Homo sapiens) (UniProt P14416); test: Dopamine D2 receptor (DRD2) small molecule agonists, cell-based qHTS assay (AID 1963594); also: nearly all actives have a fitted effect of over 35% in size
# How it was run: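 HEK293 cells stably expressing human DRD2, pre-treated with PDE inhibitor Ro20-1724 (0.1 mM final) and compound 10 min at room temperature, then stimulated with NKH477 (200nM […]) for 30 min. cAMP read by HTRF (665/620 nm).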
# [18] = target: D(2) dopamine receptor (Homo sapiens) (UniProt P14416); test: Dopamine D2 receptor (DRD2) small molecule antagonists, cell-based qHTS assay (AID 1963595; active = well fitted inhibition curve with a large enough effect in the signal ratio in the repeat runs, with a control signal flat; the % refers to the signal ratio)
# How it was run: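 HEK293 cells stably expressing DRD2 were preincubated with 0.1 mM Ro20-1724, then with compound for 10 min at room temperature. Cells were stimulated with 200 nM NKH477 plus 12 nM quinpirole for 30 min, and cAMP was read by HTRF.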
# [19] = p53 small molecule agonists, cell-based qHTS assay (AID 1963582; active = well fitted activation curve with a large enough effect in the signal ratio in the repeat runs, not every such curve was filed as active; the % refers to the signal ratio)
# How it was run: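 Read-out is beta-lactamase FRET fluorescence after 2 h at room temperature with LiveBLAzer B/G substrate. p53 response element-bla cells were treated 16 h at 37 C with compounds in DMSO, added 5 h after seeding.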
# Chain of Beta-2 adrenergic receptor (Homo sapiens) (P07550 whole entry, looked up): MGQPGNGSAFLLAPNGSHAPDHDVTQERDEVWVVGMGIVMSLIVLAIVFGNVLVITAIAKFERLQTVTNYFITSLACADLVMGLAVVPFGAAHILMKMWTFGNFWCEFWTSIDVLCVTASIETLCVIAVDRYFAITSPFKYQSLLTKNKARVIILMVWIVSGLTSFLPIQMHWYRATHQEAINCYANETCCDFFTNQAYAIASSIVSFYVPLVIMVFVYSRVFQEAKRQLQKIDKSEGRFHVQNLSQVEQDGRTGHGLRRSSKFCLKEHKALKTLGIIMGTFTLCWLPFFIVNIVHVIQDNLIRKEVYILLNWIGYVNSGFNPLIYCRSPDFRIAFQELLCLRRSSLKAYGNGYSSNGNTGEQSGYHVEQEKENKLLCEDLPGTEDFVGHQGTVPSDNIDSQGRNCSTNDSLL
# Chain of Gonadotropin-releasing hormone receptor (Homo sapiens) (P30968 whole entry, looked up): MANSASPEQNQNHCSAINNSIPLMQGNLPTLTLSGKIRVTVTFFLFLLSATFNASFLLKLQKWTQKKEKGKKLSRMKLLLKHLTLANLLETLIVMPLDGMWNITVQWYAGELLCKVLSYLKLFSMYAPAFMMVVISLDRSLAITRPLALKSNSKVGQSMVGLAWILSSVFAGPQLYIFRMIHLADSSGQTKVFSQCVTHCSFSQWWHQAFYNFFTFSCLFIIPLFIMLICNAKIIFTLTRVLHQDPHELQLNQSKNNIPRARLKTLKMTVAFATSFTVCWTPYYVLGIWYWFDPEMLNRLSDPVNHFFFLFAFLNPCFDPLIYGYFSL
# Chain of KiSS-1 receptor (Homo sapiens) (Q969F8 whole entry, looked up): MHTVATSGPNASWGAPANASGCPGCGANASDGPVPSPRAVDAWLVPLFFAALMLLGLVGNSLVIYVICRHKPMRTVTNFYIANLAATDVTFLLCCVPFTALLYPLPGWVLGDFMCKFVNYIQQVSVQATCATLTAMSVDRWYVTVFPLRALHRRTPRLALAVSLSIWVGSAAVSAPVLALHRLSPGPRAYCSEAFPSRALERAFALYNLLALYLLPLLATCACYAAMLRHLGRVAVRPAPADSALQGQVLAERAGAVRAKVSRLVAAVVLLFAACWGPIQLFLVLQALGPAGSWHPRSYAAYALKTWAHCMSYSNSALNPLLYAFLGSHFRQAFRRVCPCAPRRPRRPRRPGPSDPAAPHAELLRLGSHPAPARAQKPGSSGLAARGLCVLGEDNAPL
# Chain of 5-hydroxytryptamine receptor 2A (Homo sapiens) (P28223 whole entry, looked up): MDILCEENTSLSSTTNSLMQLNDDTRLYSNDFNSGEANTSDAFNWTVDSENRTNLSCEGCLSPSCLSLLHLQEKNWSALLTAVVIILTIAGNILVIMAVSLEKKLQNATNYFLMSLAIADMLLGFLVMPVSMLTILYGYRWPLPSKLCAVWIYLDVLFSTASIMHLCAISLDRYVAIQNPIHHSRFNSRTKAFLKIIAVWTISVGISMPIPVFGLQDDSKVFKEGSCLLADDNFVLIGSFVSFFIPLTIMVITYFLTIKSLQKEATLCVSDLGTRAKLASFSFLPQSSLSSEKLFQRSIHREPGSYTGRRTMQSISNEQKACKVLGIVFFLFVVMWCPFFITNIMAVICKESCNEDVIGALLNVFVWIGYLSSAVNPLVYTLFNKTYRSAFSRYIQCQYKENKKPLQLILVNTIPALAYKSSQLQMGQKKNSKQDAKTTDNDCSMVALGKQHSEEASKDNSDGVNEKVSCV
# Chain of D(2) dopamine receptor (Homo sapiens) (P14416 whole entry, looked up): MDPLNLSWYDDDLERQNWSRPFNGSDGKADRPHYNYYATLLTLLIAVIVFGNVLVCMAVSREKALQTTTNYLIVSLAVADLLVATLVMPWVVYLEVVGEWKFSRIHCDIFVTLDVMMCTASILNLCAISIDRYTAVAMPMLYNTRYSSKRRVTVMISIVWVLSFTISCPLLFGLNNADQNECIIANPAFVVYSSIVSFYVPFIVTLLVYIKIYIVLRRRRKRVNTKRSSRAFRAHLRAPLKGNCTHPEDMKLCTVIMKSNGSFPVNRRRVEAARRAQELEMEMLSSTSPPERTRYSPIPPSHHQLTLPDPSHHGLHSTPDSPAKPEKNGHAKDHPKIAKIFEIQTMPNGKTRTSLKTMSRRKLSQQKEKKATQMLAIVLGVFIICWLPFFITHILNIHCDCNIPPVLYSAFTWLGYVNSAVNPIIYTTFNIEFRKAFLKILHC
# Chain of Muscarinic acetylcholine receptor M1 (Homo sapiens) (P11229 whole entry, looked up): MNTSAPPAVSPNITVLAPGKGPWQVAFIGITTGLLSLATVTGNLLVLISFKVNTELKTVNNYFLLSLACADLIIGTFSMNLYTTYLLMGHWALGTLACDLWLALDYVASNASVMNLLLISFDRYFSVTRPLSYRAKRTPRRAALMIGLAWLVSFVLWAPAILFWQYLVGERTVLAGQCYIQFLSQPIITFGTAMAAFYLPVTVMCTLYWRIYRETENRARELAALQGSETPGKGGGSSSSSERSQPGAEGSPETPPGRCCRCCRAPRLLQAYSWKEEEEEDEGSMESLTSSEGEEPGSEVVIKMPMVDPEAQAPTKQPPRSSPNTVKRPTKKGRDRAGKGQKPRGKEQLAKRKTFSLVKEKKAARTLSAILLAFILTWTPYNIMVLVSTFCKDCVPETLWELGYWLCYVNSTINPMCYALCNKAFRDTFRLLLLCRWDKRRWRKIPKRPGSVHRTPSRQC
Compound,Potency [1],Potency [2],Potency [3],Potency [4],Potency [5],Potency [6],Potency [7],Potency [8],Potency [9],Potency [10],Potency [11],Potency [12],Potency [13],Potency [14],Potency [15],Potency [16],Potency [17],Potency [18],Potency [19],"activity change, negative = inhibition [15]"
CCCCCCCCCCCC#N,inactive,inactive,inactive,inactive,inactive,inactive,inactive,inactive and 42.3 µM (active),inactive,inactive,inactive,inactive,inactive,inactive,inactive,inactive,inactive,inactive,–,–
CCN(CC)C(=O)C(C)Oc1cccc2ccccc12 (stereo not given),inactive,inactive,inactive,inactive,inactive,inactive,inactive,inactive,–,inactive,inactive,inactive,inactive,inactive,inactive,inactive,inactive,inactive,–,–
ClC(Cl)(Cl)Br,inactive,inactive,inactive,inactive,inactive,inactive,inactive,inactive,inactive,inactive,inactive,–,inactive,inactive,–,inactive,inactive,inactive,inactive,0.761% [at 18.9 µM] (inactive)
COc1ccc(O)c(C(C)(C)C)c1,inactive,68.7 µM (active),inactive,inactive,inactive,inactive,inactive,inactive,inactive,23.7 µM (active) and inactive,inactive,inactive,inactive,–,inactive,inactive,inactive,–,inactive,–
Cc1ccc(N)cc1C,inactive,9.77 µM (active),inactive,inactive,inactive,inactive,inactive,inactive,inactive,inactive,inactive,inactive,inactive,inactive,inactive,inactive,inactive,inactive,inactive,–
CC(C)CCCCCOC(=O)c1ccccc1C(=O)OCCCCCC(C)C,inactive,inactive,inactive,inactive,inactive,inactive,inactive,inactive,inactive,inactive,inactive,2.62 µM (active),inactive,–,inactive,–,inactive,inactive,inactive,–
CCCCCCI,inactive,inactive,inactive,inactive,inactive,inactive,inactive,inactive,inactive,inactive,inactive,inactive,inactive,inactive,inactive,inactive,inactive,inactive,inactive,–
